Where “and” joins values, the source holds several entries; their conditions need not be identical. Identical values can stand only once. The panel holds about 83,000 compounds, 20% with a hit somewhere; the sample as a whole holds those more often.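 Note: values are percent growth. 100 is the growth of untreated cells, values between 100 and 0 indicate rising inhibition; between -100 and 0 indicates cell death.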 Values without a mark were called inactive. Calls of active or inactive are those of the source. How the source made its calls: active means growth percent below 10; inactive means the rest.

The test system of the assay is MDA-MB-468 breast. The experiment in a line: NCI-60 one-dose screen, 48 h (100 = growth as untreated, 0 = no growth, -100 = all killed). To be noted: 10 µM unless noted.
Take `O=c1[nH]c(=O)n(C2C[C@@H](O)[C@@H](CO)O2)cc1F` (some centres undefined): the growth was -3.59% (active). For the compound `NCCCNc1nc2ccccc2c2c(=O)c3cc(F)ccc3sc12`, the growth is 1.26% (active).

Take `CC(=O)Oc1ccc(C2=Cc3ccc(OC(C)=O)cc3OC2C)cc1` (centres undefined): the growth was 56.5%. For `CC(=O)O[C@@]12CO[C@@H]1C[C@H](O)[C@@]1(C)C(=O)[C@H](O)C3=C(C)[C@@H](OC(=O)[C@H](O)[C@@H](NC(=O)OC(C)(C)C)c4ccccc4)C[C@@](O)([C@@H](OC(=O)c4ccccc4)C12)C3(C)C` (some centres undefined) the value was 3.09% (active); for `Cc1ccc(-c2csc(/N=C3\C(=O)Nc4ccccc43)n2)cc1`, -12.5% (active). For `COc1ccc(-c2nc3ccc(C)cc3c3c2c(=O)n(C)c(=O)n3C)cc1OC` the value was 100%. For the compound `CCN1CCN(CC(=O)Nc2nc3ccc(NCc4ccc(F)cc4)cc3s2)CC1`, the growth is 86.1%.

Take `COc1ccc(Nc2ncc(Br)c(NCCCNC(=O)c3cccs3)n2)cc1`: the growth was 51.1%.

For `Cc1ccc(N=C2CSc3nnc(-c4csc5c4CCCC5)n3N2)cc1`, the growth is 17%. For `O=C(O)c1cccc(Br)c1` the value was 104% and 101%; for `COc1ccc(OCC(CO)N2CCN(c3ccccc3)CC2)cc1` (centres undefined), 99.6%; for `CCN(C(=O)Nc1cccc2ccccc12)c1ccccc1`, 99.7%. For `O=S(=O)(c1ccccc1)n1cc2c(c1-c1ccccc1)CCc1sc(Nc3ccccc3)nc1-2` the value was 73.3%; for `CCN1CCN(C(=O)[C@]23CC[C@@H](C)[C@H](C)[C@@H]2C2=CC[C@@H]4[C@@]5(C)CCC(=O)C(C)(C)[C@@H]5CC[C@@]4(C)[C@]2(C)CC3)CC1`, -7.11% (active).
